From PubChem BioAssay (NCATS)
Records with an inconclusive call do not appear. Activity calls are given as the source filed them. The call rests on the fitted dose curve; in most records, active means well fitted inhibition curve with a large enough effect; inconclusive means small, poorly fitted or top-dose-only effect; inactive means flat fitted curve, though single readings scatter.

How the values were obtained:
[1] = test system: JCK; assay: qHTS profiling for inhibitors of Plasmodium falciparum proliferation (AID 504749);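 further: 0% = DMSO vehicle and full inhibition = artemisinin control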; conditions: P. falciparum in erythrocytes, SYBR Green DNA, 72 h; series mostly up to 28.7 µM
Summary of the method: (§1)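 Each compound contacts P. falciparum-infected red blood cells for 72 h at 37 C; lysis buffer (Tris, EDTA, saponin, Triton X, SYBR Green I) is added and fluorescence measured next morning; values normalized to controls.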

[2] = test system: N140; assay: as above; conditions: P. falciparum in erythrocytes, SYBR Green DNA, 72 h; series mostly up to 28.7 µM
Summary of the method: as §1

[3] = test system: P93_24; assay: as above; conditions: P. falciparum in erythrocytes, SYBR Green DNA, 72 h; series mostly up to 28.7 µM
Summary of the method: as §1

[4] = test system: P94_40; assay: as above; conditions: P. falciparum in erythrocytes, SYBR Green DNA, 72 h; series mostly up to 28.7 µM
Summary of the method: as §1

[5] = test system: PAD; assay: as above; conditions: P. falciparum in erythrocytes, SYBR Green DNA, 72 h; series mostly up to 28.7 µM
Summary of the method: as §1

[6] = test system: PC15; assay: as above; conditions: P. falciparum in erythrocytes, SYBR Green DNA, 72 h; series mostly up to 28.7 µM
Summary of the method: as §1

[7] = test system: PC26; assay: as above; conditions: P. falciparum in erythrocytes, SYBR Green DNA, 72 h; series mostly up to 28.7 µM
Summary of the method: as §1

[8] = test system: PC49; assay: as above; conditions: P. falciparum in erythrocytes, SYBR Green DNA, 72 h; series mostly up to 28.7 µM
Summary of the method: as §1

[9] = test system: SC27B; assay: as above; conditions: P. falciparum in erythrocytes, SYBR Green DNA, 72 h; series mostly up to 28.7 µM
Summary of the method: as §1

[10] = test system: TAB109; assay: as above; conditions: P. falciparum in erythrocytes, SYBR Green DNA, 72 h; series mostly up to 28.7 µM
Summary of the method: as §1

[11] = test system: TAB113; assay: as above; conditions: P. falciparum in erythrocytes, SYBR Green DNA, 72 h; series mostly up to 28.7 µM
Summary of the method: as §1

[12] = test system: TAB165; assay: as above; conditions: P. falciparum in erythrocytes, SYBR Green DNA, 72 h; series mostly up to 28.7 µM
Summary of the method: as §1

[13] = test system: W2; assay: as above; conditions: P. falciparum in erythrocytes, SYBR Green DNA, 72 h; series mostly up to 28.7 µM
Summary of the method: as §1

[14] = test system: CRL-7250; assay: Cytotoxic Profiling of Annotated Libraries Using Quantitative High-Throughput Screening (AID 1296008); conditions: Five cell lines viability, CellTiter-Glo ATP luminescence, 48-72 h; hits give low values; on max response: on the % scale 0 is the no-effect control and ±100 the full control effect
Summary of the method: (§2)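 Cells exposed to compounds for 48 or 72 hr at 37 degrees Celsius. Viability read as ATP-coupled luminescence with CellTiter-Glo after 10 min at room temperature.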

[15] = test system: HEK293; assay: as above; conditions: Five cell lines viability, CellTiter-Glo ATP luminescence, 48-72 h; hits give low values
Summary of the method: as §2

[16] = test system: HaCat; assay: as above; conditions: Five cell lines viability, CellTiter-Glo ATP luminescence, 48-72 h; hits give low values
Summary of the method: as §2

[17] = test system: KB-3-1; assay: as above; conditions: Five cell lines viability, CellTiter-Glo ATP luminescence, 48-72 h, hits give low values
Summary of the method: as §2

[18] = test system: NIH3T3; assay: as above; conditions: Five cell lines viability, CellTiter-Glo ATP luminescence, 48-72 h; hits give low values
Summary of the method: as §2

[19] = test system: HEK293T; assay: qHTS assay to identify novel small-molecules to repurpose for Merkel cell carcinoma treatment (AID 1296009); conditions: MCC and control cell lines, CellTiter-Glo viability, 72 h; at 44.8 µM (top of the series) unless noted
Summary of the method: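 Dose-response viability screen; 72 hr exposure at 37 degree celsius; CellTiter-Glo added, 10 min room temperature, luminescence read; RLUs scaled between no-cell and DMSO wells.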
Further: nearly all actives have a fitted effect of over 60% in size.

O=C(O)c1ccccc1C(=O)Nc1ccc(S(=O)(=O)Nc2nccs2)cc1
inactive: Potency [1] | Potency [2] | Potency [3] | Potency [4] | Potency [5] | Potency [6] | Potency [7] | Potency [8] | Potency [9] | Potency [10] | Potency [11] | Potency [12] | Potency [13] | max response [14] -2.05% | outcome [15] | max response [16] -2.6% | max response [17] 5.93% | max response [18] -7.95% | outcome [19]

O=C(O)Cc1cn(-c2ccccc2)nc1-c1ccc(Cl)cc1
inactive: Potency [1] | Potency [2] | Potency [3] | Potency [4] | Potency [5] | Potency [6] | Potency [7] | Potency [8] | Potency [9] | Potency [10] | Potency [11] | Potency [12] | Potency [13] | max response [14] 3.22% | outcome [15] | max response [16] -24% | max response [17] 2.82% | max response [18] 4.05% | outcome [19]

O=C(O)CCCc1ccccc1
inactive: Potency [1] | Potency [2] | Potency [3] | Potency [4] | Potency [5] | Potency [6] | Potency [7] | Potency [8] | Potency [9] | Potency [10] | Potency [11] | Potency [12] | Potency [13] | max response [14] 1.18% | outcome [15] | max response [16] 2.59% | max response [17] 18.7% | max response [18] -2.38% | outcome [19]

NS(=O)(=O)c1cc(-c2nn[nH]n2)c(NCc2cccs2)cc1Cl
inactive: Potency [1] | Potency [2] | Potency [3] | Potency [4] | Potency [5] | Potency [6] | Potency [7] | Potency [8] | Potency [9] | Potency [10] | Potency [11] | Potency [12] | Potency [13] | max response [14] 1.54% | outcome [15] | max response [16] -8.31% | max response [17] -9.88% | max response [18] -0.0304% | outcome [19]

COC(=O)c1ccccc1C(=O)c1ccc(OCCN2CCCCC2)cc1
inactive: Potency [1] | Potency [2] | Potency [3] | Potency [4] | Potency [5] | Potency [6] | Potency [7] | Potency [8] | Potency [9] | Potency [10] | Potency [11] | Potency [12] | max response [14] -2.25% | outcome [15] | max response [16] -0.875% | max response [17] -16% | max response [18] -3.51% | outcome [19]

COc1ccc(-c2cc(=O)c3c(O)cc(O[C@@H]4O[C@H](CO[C@@H]5O[C@@H](C)[C@H](O)[C@@H](O)[C@H]5O)[C@@H](O)[C@H](O)[C@H]4O)cc3o2)cc1O
inactive: max response [14] -26.4% | outcome [15] | max response [16] -10.9% | max response [17] -15.8% | max response [18] -0.449% | outcome [19]

OC[C@@H](O)[C@@H](O)[C@H](O)[C@H](O)CO
inactive: Potency [1] | Potency [2] | Potency [3] | Potency [4] | Potency [5] | Potency [6] | Potency [7] | Potency [8] | Potency [9] | Potency [10] | Potency [11] | Potency [12] | Potency [13] | max response [14] -5.84% | outcome [15] | max response [16] 0.927% | max response [17] 5.16% | max response [18] -8.98% | outcome [19]

CC(=O)Nc1ccc(C(=O)O)cc1
inactive: Potency [1] | Potency [2] | Potency [3] | Potency [4] | Potency [5] | Potency [6] | Potency [7] | Potency [8] | Potency [9] | Potency [10] | Potency [11] | Potency [12] | Potency [13] | max response [14] -0.409% | outcome [15] | max response [16] 3.25% | max response [17] -6.78% | max response [18] -2.27% | outcome [19]

CCCOC(=O)c1ccc(N)cc1
inactive: Potency [1] | Potency [2] | Potency [3] | Potency [4] | Potency [5] | Potency [6] | Potency [7] | Potency [8] | Potency [9] | Potency [10] | Potency [11] | Potency [12] | Potency [13] | outcome [14] | outcome [15] | max response [16] -1.1% | max response [17] 1.99% | max response [18] -2.69% | outcome [19]

C[C@]1(Cn2ccnn2)[C@H](C(=O)O)N2C(=O)C[C@H]2S1(=O)=O
inactive: max response [14] -1.81% | outcome [15] | max response [16] -19.5% | max response [17] 13.6% | max response [18] -0.883% | outcome [19]

C[C@@H]1O[C@@H](OC[C@H]2O[C@@H](Oc3c(-c4ccc(O)c(O)c4)oc4cc(O)cc(O)c4c3=O)[C@H](O)[C@@H](O)[C@@H]2O)[C@H](O)[C@H](O)[C@H]1O
inactive: Potency [1] | Potency [2] | Potency [3] | Potency [4] | Potency [5] | Potency [6] | Potency [7] | Potency [8] | Potency [9] | Potency [10] | Potency [11] | Potency [12] | Potency [13] | max response [14] -4.29% | outcome [15] | max response [16] 2.78% | max response [17] 16.6% | max response [18] -8.53% | outcome [19]

CCOC(=O)[C@H](CCc1ccccc1)N[C@@H](C)C(=O)N1Cc2cc(OC)c(OC)cc2C[C@H]1C(=O)O
inactive: outcome [14] | outcome [15] | max response [16] 2.61% | max response [17] -3.37% | max response [18] 2.92% | outcome [19]

CCCCCCCCCCCCCCCCN
inactive: Potency [1] | Potency [2] | Potency [3] | Potency [4] | Potency [5] | Potency [6] | Potency [7] | Potency [8] | Potency [9] | Potency [10] | Potency [12] | Potency [13] | max response [14] -3.5% | outcome [15] | max response [16] -13.8% | max response [17] 5.46% | max response [18] -1.53% | outcome [19]

C[N+](C)(C)CC[N+]1(C)Cc2c(Cl)c(Cl)c(Cl)c(Cl)c2C1
inactive: Potency [1] | Potency [2] | Potency [3] | Potency [4] | Potency [5] | Potency [6] | Potency [7] | Potency [8] | Potency [9] | Potency [10] | Potency [11] | Potency [12] | Potency [13] | max response [14] -7.06% | outcome [15] | max response [16] -6.5% | max response [17] 9.08% | max response [18] 3.9% | outcome [19]
